Measured values from PubChem BioAssay (EPA / NIEHS).
Active and inactive are the calls of the source. Rule for the calls: active = hit-call score of the fitted dose curve at least 0.9, where 1 is the maximum; inactive = score below 0.9.

Assay: BSK_SAg_Proliferation: Cell Proliferation Assessment in the BioMAP Diversity Plus: SAg Assay (AID 2283095);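 note: relative cell number as total protein by SRB absorbance in sub-confluent culture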
Conditions: primary human HUVEC with PBMC
Procedure, shortened: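 A human primary co-culture of umbilical vein endothelium and blood mononuclear cells receives compound; relative cell number is quantified at 96 h by SRB staining and 560 nm absorbance, with DMSO-referenced bidirectional curve fitting.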

| SMILES | outcome | AC50 |
| --- | --- | --- |
| CC(C)CCCCCCCOC(=O)CCCCC(=O)OCCCCCCCC(C)C | inactive | – |
| COc1cccc(-c2ccc(/C=C\CN3CCCCCC3)cc2Cl)c1 | inactive | – |
| O=C(O)c1cccc(N(Cc2cccnc2)c2ccc(OC(F)F)c(OC(F)F)c2)c1 | – | 7.83 µM (active) |
| O=C(NS(=O)(=O)/C=C/c1ccccc1)c1ccc(F)cc1Cl | – | 8.5 µM (active) |
| CC(C)CC(C)(O)C#CC(C)(O)CC(C)C (stereo not given) | inactive | – |
| NC(=O)NO | inactive | – |
| CNCc1ccc(NC(=O)c2c[nH]c3c2C(=O)CCC3)cc1 | inactive | – |
| CC[C@H](C)C(=O)O[C@H]1C[C@@H](C)C=C2C=C[C@H](C)[C@H](CC[C@@H]3C[C@@H](O)CC(=O)O3)[C@H]21 | – | 4.5 µM (active) |
| CC(C)c1cccc(C(C)C)c1N1C(=O)c2ccc(O)cc2C1=O | – | 20 µM (active) |
| COc1ccc2sc(C(=O)Nc3nnn[nH]3)c(OC(C)C)c2c1 | – | 11.9 µM (active) |
| CCN(C(=O)c1cc(C)cc(OC[C@H](C)Nc2ccncc2)c1)C(C)C | inactive | – |
| CCCCC(CC)COC(=O)c1ccc(C(=O)OCC(CC)CCCC)cc1 (stereo not given) | inactive | – |
| O=c1[nH]c2ccc(S(=O)CCN3CCC(Cc4ccc(F)cc4)CC3)cc2o1 (stereo not given) | inactive | – |
| O=C(O)CC(O)C(=O)O (stereo not given) | inactive | – |
| CCCCCCc1ccc(O)cc1O | – | 31 µM (active) |
| COc1ccc(/C=C/S(=O)(=O)NC(=O)c2ccc(C)cc2Cl)cc1 | – | 6.54 µM (active) |
| CCOc1cccc(-n2cc(C(=O)N3CCN(c4cc(C(=O)O)c5ccccc5c4)CC3)nc2-c2ccc(C)cc2)c1 | – | 24.6 µM (active) |
| Nc1ccc(Nc2ccccc2)cc1 | – | 14 µM (active) |
| O=C(O)c1cc(N=Nc2ccc(S(=O)(=O)Nc3ccccn3)cc2)ccc1O | inactive | – |
| CCOCCOCCOCCO | inactive | – |
| Cc1ccc(N)cc1O | – | 8.98 µM (active) |
| CNS(=O)(=O)c1cc(C(=O)N2CCC(CCN3C4CCC3CC(n3c(C)nc5ccccc53)C4)(c3cccc(F)c3)CC2)c(Cl)cc1F (stereo not given) | – | 10.4 µM (active) |
| O=C(OC[C@H]1O[C@@H](OC(=O)c2cc(O)c(O)c(OC(=O)c3cc(O)c(O)c(O)c3)c2)[C@H](OC(=O)c2cc(O)c(O)c(OC(=O)c3cc(O)c(O)c(O)c3)c2)[C@@H](OC(=O)c2cc(O)c(O)c(OC(=O)c3cc(O)c(O)c(O)c3)c2)[C@@H]1OC(=O)c1cc(O)c(O)c(OC(=O)c2cc(O)c(O)c(O)c2)c1)c1cc(O)c(O)c(OC(=O)c2cc(O)c(O)c(O)c2)c1 | – | 6.18 µM (active) |
| O=C1CCC(N2C(=O)c3ccccc3C2=O)C(=O)N1 (stereo not given) | inactive | – |
| O=C(O)c1cccc(Oc2ccccc2)c1 | inactive | – |
| C=CCCCCCCCCC(=O)O | inactive | – |
| On1ccccc1=S | – | 6.94 µM (active) |
| COC(=O)c1c(Cl)c(Cl)c(C(=O)OC)c(Cl)c1Cl | inactive | – |
| Cn1c(=O)cc(Oc2ccc(F)cc2F)c2cnc(NCC(C)(C)O)nc21 | inactive | – |
| COc1ccc(-n2nc(C(F)F)cc2-c2ccc(S(C)=O)cc2)cc1 (stereo not given) | inactive | – |
